CHT allo act: CHT positive allosteric modulators, primary screen, cell-based, membrane potential dye, choline EC20; CHT-expressing cells; hits give high values; LV-AA mutant CHT in HEK293 cells; High affinity choline transporter 1 (Homo sapiens), Q9GZV3; hit rate 0.49% among 310,000; B-score at 10 µM;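 active = initial fluorescence not abnormally high and integrated response B-score, plate-corrected, over 3 SD above library mean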
IDE act: human IDE activators in live cells, primary screen, fluorescence polarization, HEK cells, FAbeta-B substrate; Insulin-degrading enzyme (Homo sapiens), P14735; FAbeta-B cleavage; 0% vehicle, 100% cell-free pure enzyme wells; activation, % at 5.96 µM; hit rate 0.073% among 340,000; AID 493087, 2011;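 active = activation above the mean of all tested compounds plus 3 SD, set per screening campaign, cut at about 17% in these data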
ANO1 activ: TMEM16A chloride channel activators or potentiators, primary screen, cell-based, HTS. hit rate 0.3% among 340,000. B-score at 10 µM. AID 623877, 2012. HEK293 TMEM16A/YFP-H148Q/I152L, iodide quench fluorescence; hits give low values;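 active = fluorescence-ratio B-score plate-corrected deviation score at least 3 library SD below zero, with starting fluorescence score within 5 deviations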;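 also: channel opened by trigger with iodide after compound preincubation; score built on the fluorescence ratio of max minus min over baseline; more negative score means more quench and so TMEM16A activation or potentiation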
Target sequence (Q8BHY3 whole entry, looked up): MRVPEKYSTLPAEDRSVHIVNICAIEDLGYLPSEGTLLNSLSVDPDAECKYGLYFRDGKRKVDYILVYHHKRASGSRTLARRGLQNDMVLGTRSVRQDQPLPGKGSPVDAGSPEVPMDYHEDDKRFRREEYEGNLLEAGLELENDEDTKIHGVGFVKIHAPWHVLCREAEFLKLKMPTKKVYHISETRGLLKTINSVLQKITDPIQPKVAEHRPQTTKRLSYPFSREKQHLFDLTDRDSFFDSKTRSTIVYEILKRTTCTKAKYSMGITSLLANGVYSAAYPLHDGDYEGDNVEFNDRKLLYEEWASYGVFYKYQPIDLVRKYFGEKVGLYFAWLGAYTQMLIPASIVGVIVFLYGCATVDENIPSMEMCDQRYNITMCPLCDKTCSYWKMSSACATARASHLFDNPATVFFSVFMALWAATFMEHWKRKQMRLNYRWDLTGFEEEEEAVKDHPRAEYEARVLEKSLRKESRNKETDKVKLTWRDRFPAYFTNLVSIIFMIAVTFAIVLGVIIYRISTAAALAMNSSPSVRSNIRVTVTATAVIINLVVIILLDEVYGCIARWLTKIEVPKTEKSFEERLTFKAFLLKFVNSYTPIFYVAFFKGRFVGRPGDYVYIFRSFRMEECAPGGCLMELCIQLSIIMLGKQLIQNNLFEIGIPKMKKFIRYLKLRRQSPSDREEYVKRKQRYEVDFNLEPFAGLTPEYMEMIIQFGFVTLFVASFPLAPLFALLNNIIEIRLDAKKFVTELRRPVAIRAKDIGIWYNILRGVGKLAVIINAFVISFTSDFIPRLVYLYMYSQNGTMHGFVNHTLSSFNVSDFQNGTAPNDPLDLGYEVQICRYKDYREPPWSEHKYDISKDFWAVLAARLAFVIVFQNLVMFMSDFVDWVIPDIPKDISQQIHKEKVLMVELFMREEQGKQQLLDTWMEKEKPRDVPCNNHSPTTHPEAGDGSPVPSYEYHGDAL
CHT block: inhibitors of human choline transporter CHT; High affinity choline transporter 1 (Homo sapiens), Q9GZV3; CHT-expressing cells, membrane potential dye, choline response; hits give low values; B-score at 10 µM; hit rate 0.86% among 310,000;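 active = B-score over 3 SD under the library average, and starting fluorescence ratio not unusually high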;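 also: choline stimulus applied at its EC90 after an EC20 pre-addition; B-score computed on integrated fluorescence ratio after choline addition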
ANO1 block: TMEM16A chloride channel inhibitors, primary screen, cell-based, HTS | Anoctamin-1 (Mus musculus), Q8BHY3 | HEK293 TMEM16A/YFP iodide influx fluorescence, ionomycin | normalized B-score (activity score, 25-100; higher = stronger inhibition) at 10 µM | hit rate 1.2% among 310,000 | AID 588511, 2011;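 active = ratio plate-corrected score three or more library SD toward inhibition, starting fluorescence score within five deviations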;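 also: score derived from kinetic fluorescence span divided by baseline fluorescence per well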
IDE inh: human IDE inhibitors in live cells, primary screen, fluorescence polarization, HEK cells, FAbetaB substrate; FAbetaB cleavage; inhibition, % at 5.59 µM; Insulin-degrading enzyme (Homo sapiens), P14735; hit rate 0.41% among 320,000;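 active = percent inhibition above the average of all tested compounds plus 3 SD, set per screening campaign, cut at about 16% in these data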;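 also: IDE supplied by intact live HEK cells; FP after avidin binding of uncleaved biotin substrate so inhibition keeps polarization high; 0% = DMSO wells and 100% = 60 µM reference IDE inhibitor Ii1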
TMEM16A reconf: TMEM16A chloride channel inhibitors, confirmation, cell-based, re-confirmation. shares compounds with ANO1 block. HEK293 TMEM16A/YFP-H148Q, iodide quench fluorescence; ionomycin added to raise cell calcium. inhibition, % at 10 µM. hit rate 39% among 2,300. AID 652189, 2013;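 active = mean duplicate percent inhibition, scaled so buffer wells are 0 and the reference blocker 100, over three buffer SD above buffer mean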
TMEM16A Ca cntr: calcium mobilization in TMEM16A/YFP HEK293 cells, confirmation, counter-screen for TMEM16A inhibitor project | shares compounds with ANO1 block | Fluo4 calcium mobilization | calcium response (% of ionomycin), % at 10 µM | hit rate 2% among 2,300;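 active = duplicate-averaged calcium signal over 20% of the ionomycin maximum, relative to buffer baseline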;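 also: each well's signal is peak minus trough fluorescence divided by its pre-addition baseline; 0% = buffer wells and 100% = ionomycin wells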
Parental YFP cnt: iodide YFP quench changes in parental YFP-HEK293, counter-screen for TMEM16A inhibitor project, cell-based; ionomycin; shares compounds with ANO1 block; YFP ratio F(max-min)/F0 at 10 µM; 2,300 tested, under 10 active;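 active = yellow fluorescent protein signal ratio exceeding the buffer control mean by over 5 SD of those controls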;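 also: ratio is mean of duplicate wells from kinetic YFP trace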
ClC-1 inh: ClC-1 chloride channel inhibition, selectivity assay for TMEM16A inhibitor project, cell-based, voltage-dependent ClC-1; CHO ClC-1-YFP, iodide influx fluorescence quench; iodide control reads 0, buffer control 100; ratio percent, % at 10 µM; 2,300 tested, under 10 active; shares compounds with ANO1 block;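 active = duplicate-mean ratio percent above the mean of iodide-only control wells, which defines zero, plus 5 of their SD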;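 also: higher percent means stronger block of ClC-1 iodide influx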
* = called active by the depositor. A selection: hits, their analogues and other compounds. The true share with any hit is near 2.7%.

`OC(COC(c1ccccc1)c1ccccc1)CN1CCN(c2cccc(Cl)c2)CC1` (centres undefined) gave CHT allo act inactive, IDE act 5, ANO1 activ inactive, CHT block inactive, ANO1 block 25*, IDE inh 1, TMEM16A reconf inactive, TMEM16A Ca cntr inactive, Parental YFP cnt -0.9 and ClC-1 inh -10.
Screening CSc1ccc(C2NC(=O)c3c(sc4c3CCN(C)C4)N2)cc1 (centres undefined) returned CHT allo act inactive, IDE act -16, ANO1 activ inactive, CHT block inactive, ANO1 block inactive, IDE inh 11, TMEM16A reconf inactive, TMEM16A Ca cntr inactive, Parental YFP cnt -0.53 and ClC-1 inh -6.
`O=C(NCc1ccc(Cl)cc1)N1CCN(Cc2ccccc2)CC1` gave CHT allo act inactive, IDE act 4, ANO1 activ inactive, CHT block inactive, ANO1 block inactive and IDE inh -3.
Screening CC1CN(C(=O)/C=C/c2ccc(SC(F)F)cc2)CC(C)O1 (centres undefined) returned CHT allo act inactive, IDE act 1, ANO1 activ inactive, CHT block inactive, ANO1 block inactive and IDE inh 3.
Screening CCCCOC(=O)C1=C(C)Nc2ncnn2C1c1ccc(OCC)c(OC)c1 (centres undefined) returned CHT allo act inactive, IDE act 7, ANO1 activ inactive, CHT block inactive, ANO1 block 25*, IDE inh -3, TMEM16A reconf inactive, TMEM16A Ca cntr inactive, Parental YFP cnt -1.1 and ClC-1 inh 0.
`CCc1ccc(S(=O)(=O)NC2CC(C)(C)NC(C)(C)C2)cc1` gave CHT allo act inactive, IDE act -5, ANO1 activ inactive, CHT block inactive, ANO1 block inactive and IDE inh 8.
For Cc1noc(C)c1COc1cccc(C(=O)NCCc2c[nH]c3ccccc23)c1 the results were CHT allo act inactive, IDE act 1, ANO1 activ inactive, CHT block inactive, ANO1 block 25*, IDE inh -4, TMEM16A reconf inactive, TMEM16A Ca cntr inactive, Parental YFP cnt -1.1 and ClC-1 inh -3.
For O=C(Nc1ccc(S(=O)(=O)N2CCCC2)cc1)c1ccc(OCC2CCCO2)cc1 (centres undefined) the results were CHT allo act inactive, IDE act 0, ANO1 activ inactive, CHT block inactive, ANO1 block 25*, IDE inh -3, TMEM16A reconf 20%*, TMEM16A Ca cntr inactive, Parental YFP cnt -0.98 and ClC-1 inh -8.
CCn1c(NCc2ccc3c(c2)OCO3)nc2ccccc21 was read as CHT allo act inactive, IDE act -3, ANO1 activ inactive, CHT block inactive, ANO1 block inactive and IDE inh 4.
Screening CCCCOC(=O)c1ccc(NC(=O)COC(=O)C2CSC3(C)CCC(=O)N23)cc1 (centres undefined) returned CHT allo act inactive, IDE act -6, ANO1 activ inactive, CHT block inactive, ANO1 block 25*, IDE inh 2, TMEM16A reconf 30%*, TMEM16A Ca cntr inactive, Parental YFP cnt -0.95 and ClC-1 inh -4.
For CC1(C)CC(=O)CC2(C1)NCC(c1ccccc1)c1c2[nH]c2ccccc12 (centres undefined) the results were CHT allo act inactive, IDE act -6, ANO1 activ inactive, CHT block inactive, ANO1 block inactive and IDE inh -4.

Bioassay records from PubChem.
